# Measurements reported in PubChem BioAssay AID463218 (Sanford-Burnham Center for Chemical Genomics, 2010).
# Screen size: about 4,400 compounds; about 3,700 (84%) were called active. The set was probably picked from earlier hits. The list is a sample of the results. Unmarked numbers belong to inactive results.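 The calls were made as follows: active = inhibition above about 39% in either of two replicate wells at 20 µM (limit read from the data); inactive = the rest.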
# Experiment: tim23-1 mutant yeast growth inhibitors, confirmation, luminescence, single concentration (AID 463218);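 also: temperature-sensitive tim23-1 mutant grown at 25 °C; 0% = DMSO wells with yeast and 100% = medium wells without yeast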
# Settings: S. cerevisiae tim23-1 growth, BacTiter-Glo luminescence, 24 h; at 20 µM; hits give high values
row,Compound,inhibition
1,Oc1c(Cl)cc(Cl)c(Cl)c1Cc1c(O)c(Cl)cc(Cl)c1Cl,95.3% (active)
2,CCCCCCc1ccc(O)cc1O,45.3% (active)
3,CCOc1ccc(NC(=O)CCC(=O)N/N=C/c2ccc([N+](=O)[O-])s2)cc1,76.9% (active)
4,O=C1c2ccccc2S(=O)(=O)N1CC(O)Cn1c2ccccc2c2ccccc21 (configuration not stated),90.8% (active)
5,C=C1CCC(N(O)c2cc(C)on2)C(=C)CCC2C1CC2(C)C (configuration not stated),44.8% (active)
6,Cc1ccc2cc3cc(C(=O)N4CCCCCC4)oc3nc2c1,56% (active)
7,COc1ccc(/C=C2/C(=O)N(c3ccccc3)N=C2C)c(OC)c1,49.5% (active)
8,COc1ccc(Oc2cn[nH]c2-c2ccc(OC)cc2O)cc1,59.6% (active)
9,Cc1ccc2c(c1)c1ncnc(N3CCc4ccccc4C3)c1n2C,45.2% (active)
10,O=C1NC(Nc2nc3ccccc3s2)(C(F)(F)F)C(=O)N1C1CCCCC1 (configuration not stated),63.5% (active)
11,Cc1ccc(-c2nn(C(C)(C)C)c3ncnc(N)c23)cc1,65.7% (active)
12,CCCc1c(C(=O)Nc2ccc(F)cc2)cnn1-c1ccccc1,30.4%
13,COC(=O)c1c(NC(=O)CSc2nncs2)sc2c1CCCCC2,46.1% (active)
14,CCCC(=O)N1CCN(c2nnc(-c3ccc(C)cc3)c3ccccc23)CC1,16%
15,O=C(Oc1ccc([N+](=O)[O-])cc1)c1ccc2ccccc2n1,70.7% (active)
16,O=c1oc(-c2ccccc2NS(=O)(=O)c2ccc(Cl)cc2)nc2ccccc12,56% (active)
17,Cc1ccc2nc(-c3ccc(NC(=O)c4cccnc4)cc3)oc2c1,42.7% (active)
18,O=c1ccc2c(-c3ccccc3S(=O)(=O)O)c3ccc(O)c(O)c3oc-2c1O,43.4% (active)
19,O=C1C(=O)N(CC2COc3ccccc3O2)c2ccccc21 (configuration not stated),46.6% (active)

row,Compound,inhibition
1,Cc1ccc(S(=O)(=O)NC2CCCCCC2)cc1,37% (active)
2,COc1cc(/C=C(\C#N)c2nc3ccccc3[nH]2)ccc1O,54.2% (active)
3,Cc1ccccc1NCC(=O)N/N=C\c1ccc([N+](=O)[O-])s1,79.3% (active)
4,CCN1C(=O)/C(=C2\SC(N3CCCCC3)=NC2=O)c2ccccc21,41.5% (active)
5,COc1cc(Br)cc(/C=N/c2ncn[nH]2)c1O,85.5% (active)
6,N/C(=N\OC(=O)Nc1ccc(Cl)c(Cl)c1)c1ncc(C(F)(F)F)cc1Cl,71.8% (active)
7,O=[N+]([O-])c1ccccc1S(=O)(=O)Nc1cccc2cccnc12,59.1% (active)
8,Cc1onc(NC(=O)c2ccc([N+](=O)[O-])o2)c1Br,50.6% (active)
9,C/C(=N/NC(=O)c1cc(Cl)ccc1O)C12CC3CC(CC(C3)C1)C2,59.9% (active)
10,C[C@@H]1C(c2ccc(F)cc2)=NN(c2ccc(Br)cc2)[C@H]1C(=O)N1CCOC1=O,44.6% (active)
11,Cc1ccc(N=Cc2c(O)cc(C)oc2=O)c(C)c1,12.4%
12,Cc1ccc(C2CC(=O)NC(SCC(=O)OCc3ccccc3)=C2C#N)o1 (configuration not stated),53.8% (active)
13,O=[N+]([O-])c1ccc(C=Nc2ccc(Cl)cc2Cl)s1,77.5% (active)
14,c1ccc2cc(CCCc3cc4ccccc4cn3)ncc2c1,40.3% (active)
15,O=C(c1cc(-c2cccc(O)c2)on1)N1CCc2ccccc2C1,48.2% (active)
16,CCc1nnc(NS(=O)(=O)c2ccc(NC(=S)NC(=O)/C=C/c3cccs3)cc2)s1,25.8%
17,O=C(Nc1ccccc1)c1ccc2c(c1)OCCCO2,31.9%
18,O=C(c1cc(-c2ccc(O)cc2)on1)N1CCCc2ccccc21,50.6% (active)
